# Results from PubChem BioAssay AID1159580 (chemical genetic matrix, 2015).
# Several values for one entry are separate records, joined by “and”; a condition that tells them apart may be missing. Equal entries are not always repeated. Screen size: about 5,500 compounds; about 2,000 (36%) were called active. Another 18% or so got no clear call; they are omitted. Cut-off read from the data, not from the text of the source: active = normalized growth mostly below about 0.91 (no sharp cut-off); inconclusive = no clear call, values can overlap the other calls; inactive = mostly above about 0.92. Some of the results follow.
# Assay: chemical genetic growth profiling, strain panel (AID 1159580);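 note: tested at 20 µM; growth read once vehicle control cultures reached saturation at 30 °C; 1 = growth at the plate median or of vehicle wells; lower values mean less growth of the strain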
# Settings: S. cerevisiae deletion strains, growth OD
smiles,measurement,setting,value
COc1ccc(C[C@H]2NC[C@H](O)[C@H]2OC(C)=O)cc1,normalized growth,"locus YAL013W, strain DEP1, stronger effect = lower value",0.0582 (active)
same,normalized growth,"locus YAL021C, strain ccr4, stronger effect = lower value",0.397 (active)
same,normalized growth,"locus YAL026C, strain drs2, stronger effect = lower value",0.762 (active)
same,normalized growth,"locus YAL030W, strain snc1, stronger effect = lower value",0.713 (active)
same,normalized growth,"locus YBL061C, strain skt5, stronger effect = lower value",0.803 (active)
same,normalized growth,"locus YBR009C, strain hhf1, stronger effect = lower value",0.516 (active)
same,normalized growth,"locus YBR021W, strain FUR4, stronger effect = lower value",1.05 (inactive)
same,normalized growth,"locus YBR023C, strain chs3, stronger effect = lower value",0.823 (active)
same,normalized growth,"locus YBR171W, strain sec66, stronger effect = lower value",1 (inactive)
same,normalized growth,"locus YBR229C, strain ROT2, stronger effect = lower value",1.01 (inactive)
same,normalized growth,"locus YBR231C, strain swc5, stronger effect = lower value",0.648 (active)
same,normalized growth,"locus YBR279W, strain paf1, stronger effect = lower value",0.869 (active)
same,normalized growth,"locus YCL011C, strain gbp2, stronger effect = lower value",0.659 (active)
same,normalized growth,"locus YCL016C, strain dcc1, stronger effect = lower value",0.791 (active)
same,normalized growth,"locus YCL029C, strain bik1, stronger effect = lower value",0.961 (inactive)
same,normalized growth,"locus YCL069W, strain vba3, stronger effect = lower value",0.904 (active)
same,normalized growth,"locus YCR088W, strain abp1, stronger effect = lower value",0.835 (active)
same,normalized growth,"locus YDL005C, strain med2, stronger effect = lower value",0.122 (active)
same,normalized growth,"locus YDL035C, strain GPR1, stronger effect = lower value",0.222 (active)
same,normalized growth,"locus YDL040C, strain nat1, stronger effect = lower value",1 (inactive)
same,normalized growth,"locus YDL074C, strain BRE1, stronger effect = lower value",0.242 (active)
same,normalized growth,"locus YDL101C, strain DUN1, stronger effect = lower value",0.306 (active)
same,normalized growth,"locus YDL134C, strain PPH21, stronger effect = lower value",0.533 (active)
same,normalized growth,"locus YDL185W, strain tfp1, stronger effect = lower value",0.993 (inactive)
same,normalized growth,"locus YDL192W, strain arf1, stronger effect = lower value",0.447 (active)
same,normalized growth,"locus YDR001C, strain nth1, stronger effect = lower value",0.964 (inactive)
same,normalized growth,"locus YDR069C, strain doa4, stronger effect = lower value",0.117 (active)
same,normalized growth,"locus YDR101C, strain arx1, stronger effect = lower value",0.874 (active)
same,normalized growth,"locus YDR137W, strain rgp1, stronger effect = lower value",0.942 (inactive)
same,normalized growth,"locus YDR150W, strain NUM1, stronger effect = lower value",0.656 (active)
same,normalized growth,"locus YDR159W, strain sac3, stronger effect = lower value",1.09 (inactive)
same,normalized growth,"locus YDR162C, strain NBP2, stronger effect = lower value",0.0621 (active)
same,normalized growth,"locus YDR195W, strain ref2",0.698 (active)
same,normalized growth,"locus YDR297W, strain sur2, stronger effect = lower value",0.838 (active)
same,normalized growth,"locus YDR318W, strain mcm21, stronger effect = lower value",0.7 (active)
same,normalized growth,"locus YDR334W, strain swr1, stronger effect = lower value",0.901 (active)
same,normalized growth,"locus YDR335W, strain msn5, stronger effect = lower value",0.927 (inactive)
same,normalized growth,"locus YDR388W, stronger effect = lower value",0.161 (active)
same,normalized growth,"locus YDR392W, strain spt3, stronger effect = lower value",0.622 (active)
same,normalized growth,"locus YDR502C, strain sam2, stronger effect = lower value",0.734 (active)
same,normalized growth,"locus YEL003W, strain gim4, stronger effect = lower value",0.984 (inactive)
same,normalized growth,"locus YEL037C, strain rad23, stronger effect = lower value",0.895 (active)
same,normalized growth,"locus YEL061C, strain CIN8 (second series), stronger effect = lower value",0.937 (inactive)
same,normalized growth,"locus YEL061C, strain CIN8, stronger effect = lower value",0.598 (active)
same,normalized growth,"locus YER015W, strain faa2, stronger effect = lower value",0.81 (active)
same,normalized growth,"locus YER016W, strain bim1, stronger effect = lower value",0.9 (active)
same,normalized growth,"locus YER110C, stronger effect = lower value",1 (inactive)
same,normalized growth,"locus YER111C, strain swi4, stronger effect = lower value",0.981 (inactive)
same,normalized growth,"locus YER155C, strain BEM2 (second series), stronger effect = lower value",0.938 (inactive)
same,normalized growth,"locus YER155C, strain BEM2, stronger effect = lower value",1.01 (inactive)
same,normalized growth,"locus YER167W, strain BCK2, stronger effect = lower value",0.704 (active)
same,normalized growth,"locus YFR010W, strain ubp6, stronger effect = lower value",0.104 (active)
same,normalized growth,"locus YGL078C, strain dbp3, stronger effect = lower value",0.981 (inactive)
same,normalized growth,"locus YGL086W, strain mad1, stronger effect = lower value",0.501 (active)
same,normalized growth,"locus YGL167C, strain pmr1, stronger effect = lower value",1.02 (inactive)
same,normalized growth,"locus YGL173C, strain kem1, stronger effect = lower value",0.885 (active)
same,normalized growth,"locus YGL227W, strain vid30, stronger effect = lower value",0.989 (inactive)
same,normalized growth,"locus YGL240W, strain doc1, stronger effect = lower value",0.994 (inactive)
same,normalized growth,"locus YGL248W, strain PDE1, stronger effect = lower value",0.298 (active)
same,normalized growth,"locus YGL253W, strain hxk2, stronger effect = lower value",0.575 (active)
same,normalized growth,"locus YGR078C, strain PAC10, stronger effect = lower value",0.523 (active)
same,normalized growth,"locus YGR135W, strain pre9, stronger effect = lower value",0.272 (active)
same,normalized growth,"locus YGR229C, strain SMI1, stronger effect = lower value",0.0868 (active)
same,normalized growth,"locus YGR252W, strain gcn5, stronger effect = lower value",0.68 (active)
same,normalized growth,"locus YHR013C, strain ard1, stronger effect = lower value",0.336 (active)
same,normalized growth,"locus YHR027C, strain rpn1, stronger effect = lower value",0.717 (active)
same,normalized growth,"locus YHR030C, strain SLT2, stronger effect = lower value",0.133 (active) and 0.945 (inactive)
same,normalized growth,"locus YHR079C, strain IRE1 (second series), stronger effect = lower value",0.916 (active)
same,normalized growth,"locus YHR079C, strain IRE1, stronger effect = lower value",0.921 (inactive)
same,normalized growth,"locus YHR094C, strain hxt1, stronger effect = lower value",1 (inactive)
same,normalized growth,"locus YHR129C, strain ARP1, stronger effect = lower value",0.831 (active)
same,normalized growth,"locus YHR142W, strain chs7, stronger effect = lower value",0.92 (inactive)
same,normalized growth,"locus YHR200W, strain rpn10, stronger effect = lower value",0.494 (active)
same,normalized growth,"locus YIL066C, strain RNR3, stronger effect = lower value",0.258 (active)
same,normalized growth,"locus YIL073C, strain SPO22, stronger effect = lower value",0.119 (active)
same,normalized growth,"locus YIL125W, strain kgd1, stronger effect = lower value",1.01 (inactive)
same,normalized growth,"locus YIR030C, strain dcg1, stronger effect = lower value",0.919 (active)
same,normalized growth,"locus YJL092W, strain hpr5, stronger effect = lower value",0.89 (active)
same,normalized growth,"locus YJL095W, strain BCK1 (second series), stronger effect = lower value",0.84 (active)
same,normalized growth,"locus YJL095W, strain BCK1, stronger effect = lower value",0.596 (active) and 0.961 (inactive)
same,normalized growth,"locus YJL115W, strain asf1, stronger effect = lower value",1.02 (inactive)
same,normalized growth,"locus YJL129C, strain trk1, stronger effect = lower value",0.479 (active)
same,normalized growth,"locus YJL134W, strain LCB3, stronger effect = lower value",1.02 (inactive)
same,normalized growth,"locus YJL154C, strain vps35, stronger effect = lower value",1.01 (inactive)
same,normalized growth,"locus YJL164C, strain tpk1, stronger effect = lower value",0.622 (active)
same,normalized growth,"locus YJL166W, strain qcr8, stronger effect = lower value",0.622 (active)
same,normalized growth,"locus YJL168C, strain set2, stronger effect = lower value",1.01 (inactive)
same,normalized growth,"locus YJL187C, strain SWE1 (second series), stronger effect = lower value",0.32 (active)
same,normalized growth,"locus YJR043C, strain POL32, stronger effect = lower value",0.524 (active)
same,normalized growth,"locus YJR066W, strain TOR1, stronger effect = lower value",0.911 (inactive)
same,normalized growth,"locus YJR075W, strain HOC1, stronger effect = lower value",0.174 (active)
